Inhibition data for 52 compounds are collected here from PubChem BioAssay AID652162 (Broad Institute, 2013).

Hit rate of the full screen: of about 350,000 compounds, about 840 (0.24%) were called active. Many of the other results were omitted from the sample, so actives are more common in it than they were. Values without a mark were called inactive. Rule as the data show it: active = inhibition above about 10%; inactive = the rest.

The target of the experiment is Toxin B (Clostridioides difficile) (UniProt P18177). Briefly: TcdB glycohydrolase inhibitors, primary screen, biochemical, single point, plate reader (AID 652162). As to conditions: TcdB glycohydrolase enzymatic assay, at 9.99 µM, hits give high values.
Chain of Toxin B (Clostridioides difficile) (P18177 whole entry, looked up): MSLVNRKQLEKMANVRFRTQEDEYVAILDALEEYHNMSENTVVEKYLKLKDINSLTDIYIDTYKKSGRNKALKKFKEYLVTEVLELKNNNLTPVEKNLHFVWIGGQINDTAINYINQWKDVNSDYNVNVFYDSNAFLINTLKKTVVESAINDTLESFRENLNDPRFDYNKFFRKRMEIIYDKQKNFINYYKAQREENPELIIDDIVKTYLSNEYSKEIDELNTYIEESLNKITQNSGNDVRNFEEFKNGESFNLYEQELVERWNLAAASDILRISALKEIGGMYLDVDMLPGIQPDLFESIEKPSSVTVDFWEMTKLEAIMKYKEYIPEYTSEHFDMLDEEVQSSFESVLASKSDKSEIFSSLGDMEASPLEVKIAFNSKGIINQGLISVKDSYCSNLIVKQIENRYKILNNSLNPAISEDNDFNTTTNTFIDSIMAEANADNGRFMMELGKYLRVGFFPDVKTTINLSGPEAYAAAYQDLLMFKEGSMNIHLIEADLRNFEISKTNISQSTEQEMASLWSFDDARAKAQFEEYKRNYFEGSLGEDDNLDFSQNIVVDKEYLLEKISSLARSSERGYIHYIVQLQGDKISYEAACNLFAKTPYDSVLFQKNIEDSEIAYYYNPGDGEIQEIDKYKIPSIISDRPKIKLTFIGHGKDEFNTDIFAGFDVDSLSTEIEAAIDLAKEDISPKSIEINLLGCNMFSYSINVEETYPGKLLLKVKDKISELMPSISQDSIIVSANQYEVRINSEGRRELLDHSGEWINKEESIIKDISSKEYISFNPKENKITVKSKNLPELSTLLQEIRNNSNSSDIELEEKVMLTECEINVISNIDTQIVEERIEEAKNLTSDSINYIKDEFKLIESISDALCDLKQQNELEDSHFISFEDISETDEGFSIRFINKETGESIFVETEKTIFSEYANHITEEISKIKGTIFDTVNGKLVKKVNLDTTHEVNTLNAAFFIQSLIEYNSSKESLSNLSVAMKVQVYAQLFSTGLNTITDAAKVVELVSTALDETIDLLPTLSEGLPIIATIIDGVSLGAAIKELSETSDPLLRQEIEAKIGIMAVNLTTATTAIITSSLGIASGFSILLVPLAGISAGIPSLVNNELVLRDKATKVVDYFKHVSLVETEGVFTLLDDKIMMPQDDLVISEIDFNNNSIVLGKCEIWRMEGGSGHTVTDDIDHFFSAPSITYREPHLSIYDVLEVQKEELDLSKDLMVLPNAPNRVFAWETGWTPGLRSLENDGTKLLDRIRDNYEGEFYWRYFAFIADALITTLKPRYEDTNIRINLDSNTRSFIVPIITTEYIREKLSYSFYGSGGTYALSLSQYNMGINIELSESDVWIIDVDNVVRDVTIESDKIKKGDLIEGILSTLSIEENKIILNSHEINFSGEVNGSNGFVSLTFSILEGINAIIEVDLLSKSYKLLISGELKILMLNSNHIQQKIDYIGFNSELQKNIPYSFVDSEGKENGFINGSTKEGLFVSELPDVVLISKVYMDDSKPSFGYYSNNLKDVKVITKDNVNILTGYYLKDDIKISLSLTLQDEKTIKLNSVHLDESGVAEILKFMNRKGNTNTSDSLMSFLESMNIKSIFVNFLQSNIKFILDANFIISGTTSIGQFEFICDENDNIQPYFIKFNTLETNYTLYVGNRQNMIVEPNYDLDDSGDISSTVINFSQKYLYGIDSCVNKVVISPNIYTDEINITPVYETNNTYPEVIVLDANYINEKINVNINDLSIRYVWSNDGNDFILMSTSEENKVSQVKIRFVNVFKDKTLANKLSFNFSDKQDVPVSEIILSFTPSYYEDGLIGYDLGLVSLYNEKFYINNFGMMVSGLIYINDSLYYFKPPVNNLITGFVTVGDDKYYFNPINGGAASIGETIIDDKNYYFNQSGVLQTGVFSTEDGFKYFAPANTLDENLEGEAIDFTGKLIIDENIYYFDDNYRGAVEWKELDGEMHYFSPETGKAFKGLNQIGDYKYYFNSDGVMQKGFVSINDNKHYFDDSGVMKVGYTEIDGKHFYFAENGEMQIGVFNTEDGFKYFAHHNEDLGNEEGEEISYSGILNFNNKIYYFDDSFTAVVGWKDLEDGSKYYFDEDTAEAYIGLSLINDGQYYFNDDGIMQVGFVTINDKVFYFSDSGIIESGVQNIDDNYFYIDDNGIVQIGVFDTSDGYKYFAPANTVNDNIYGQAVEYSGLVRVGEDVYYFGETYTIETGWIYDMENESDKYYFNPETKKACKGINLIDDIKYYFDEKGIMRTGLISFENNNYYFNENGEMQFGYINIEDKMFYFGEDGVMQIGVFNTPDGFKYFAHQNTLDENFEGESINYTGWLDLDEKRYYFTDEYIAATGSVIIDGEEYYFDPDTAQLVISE
By inhibition is commonly meant the drop in the measured response relative to a control, in per cent. As to `C[C@@H]1CCCCO[C@@H](CN(C)C(=O)NC2CCCCC2)[C@@H](C)CN([C@H](C)CO)C(=O)c2cc(NC(=O)CCCCCC(=O)Nc3ccccc3N)ccc2O1`, the inhibition was 0.319%. Then `O=C(CN1CCSCC1)N/N=C/c1ccc(Cl)cc1`, with 1.98%; and `COC(=O)C[C@H]1CC[C@H]2[C@@H](COc3ccc(NC(=O)C4CC4)cc3C(=O)N2C)O1`, with 0.647%; and `COc1ccc(S(=O)(=O)N(C)C[C@@H]2Oc3ccc(NC(=O)C4CC4)cc3CC(=O)N([C@@H](C)CO)C[C@@H]2C)cc1`, with 0.342%. Then `COc1ccc(-c2ccc(OC(=O)NC3CCS(=O)(=O)C3)cc2)cc1` (configuration not stated), with 10.6% (active); and `COc1ccc(C#Cc2ccc([C@H]3[C@H]4CN(C(=O)c5ccncc5)CC(=O)N4[C@H]3CO)cc2)cc1`, with -0.009%; and `COCC(=O)N1C[C@H]2[C@@H](c3ccccc31)[C@@H](CO)N2C(=O)NC(C)C`, with -0.399%.

For the compound `O=C(C[C@H]1CC[C@@H]2[C@H](COC[C@@H](O)CN2CC2CC2)O1)NCC1CC1`, the inhibition was -1.35%. For `COc1ccccc1-n1c(SCC(=O)O)nc2sc3c(c2c1=O)CCC3` the value was -0.511%; for `CCNC(=O)C[C@H]1CC[C@@H]2[C@H](COC[C@H](O)CN2C(=O)Nc2c(C)noc2C)O1`, -1.03%; for `O=Cc1cn(Cc2ccc(F)cc2Cl)c2ccccc12`, -0.141%. Then `CCC(CC)C(=O)N1CC(=O)Nc2ccc(Br)cc2C1c1ccccc1` (configuration not stated), with 3.15%; and `Cc1ccc(S(=O)(=O)N(C)C[C@@H]2OCCCC[C@@H](C)Oc3ccc(NC(=O)Nc4ccc(C(F)(F)F)cc4)cc3C(=O)N([C@@H](C)CO)C[C@@H]2C)cc1`, with -1.2%. For `O=C(c1ccc(N2CCOCC2)c([N+](=O)[O-])c1)N1CCN(S(=O)(=O)c2cccs2)CC1` the value was 3.29%. Take `O=C(C[C@@H]1CC[C@@H]2[C@H](COC[C@H](O)CN2CC2CCOCC2)O1)NCC1CCCCC1`: the inhibition is 0.565%.

For the compound `C[C@H](CO)N1C[C@H](C)[C@H](CN(C)S(=O)(=O)c2cccc(F)c2)Oc2ncc(/C=C/c3ccccc3)cc2C1=O`, the inhibition was 0.994%. As to `CCOC(=O)c1ccc(NC(=S)N2CCCC2)cc1`, the inhibition is 1.01%. Then `C[C@@H]1CCCCO[C@@H](CN(C)C(=O)NC2CCCCC2)[C@@H](C)CN([C@@H](C)CO)C(=O)c2cc(NC(=O)C3CCCCC3)ccc2O1`, with 0.287%; and `COC(=O)C1=C[C@@H](C(=O)OC)[C@@H]2C3=C(C(=O)[C@]2(C)NC(=O)c2ccccc2)[C@H](C)n2c(=O)n(C)c(=O)n2[C@@H]3C1`, with 11.2% (active). As to `Cc1noc(C)c1NC(=O)N(C)C[C@@H]1OCCCC[C@H](C)Oc2ccc(NC(=O)NC3CCCCC3)cc2C(=O)N([C@H](C)CO)C[C@@H]1C`, the inhibition is 0.987%. Then `Cc1noc(C)c1S(=O)(=O)N(C)C[C@@H]1Oc2c(NS(=O)(=O)c3cn(C)cn3)cccc2C(=O)N([C@H](C)CO)C[C@@H]1C`, with -0.292%; and `COc1ccc2c3c([nH]c2c1)[C@@H](CO)N(C(=O)CC1CC1)CC31CCN(Cc2cccnc2)CC1`, with 0.524%; and `C[C@H]1CN([C@@H](C)CO)S(=O)(=O)c2ccc(-c3ccccc3F)cc2O[C@H]1CN(C)C(=O)C1CC1`, with -0.346%. Then `C[C@@H]1CCCCO[C@H](CN(C)C(=O)Nc2cccc3ccccc23)[C@H](C)CN([C@@H](C)CO)C(=O)c2cc(NC(=O)CCCN(C)C)ccc2O1`, with -0.333%; and `CNC[C@H]1OCCCC[C@H](C)Oc2ccc(NS(=O)(=O)c3ccc(Cl)cc3)cc2C(=O)N([C@@H](C)CO)C[C@@H]1C`, with 0.862%.

With `COc1ccc2c3c(n(C)c2c1)[C@H](CO)N(C(C)=O)CC31CN(C(=O)c2cnccn2)C1`, the inhibition is 0.415%.

On to `COC1=C/C(=C/c2c(N)n3nc(CC(=O)N4CCOCC4)sc3nc2=O)C=CC1=O`, for which the inhibition was 11.3% (active). Consider `CCS(=O)(=O)N1CCC2(CC1)CN(S(=O)(=O)c1ccc(C)cc1)[C@H](CO)c1[nH]c3cc(OC)ccc3c12`, for which the inhibition was -1.12%.

For `CCCC#Cc1ccc([C@H]2[C@@H](CO)N3C(=O)CN(C(=O)c4ccncc4)C[C@H]23)cc1`, the inhibition is 0.225%. Then `C[C@@H]1CCCCO[C@@H](CN(C)C(=O)NC2CCCCC2)[C@H](C)CN([C@H](C)CO)C(=O)c2cc(NS(=O)(=O)c3ccc(Cl)cc3)ccc2O1`, with -0.076%. Take `Nc1nnn(CC(=O)N/N=C/c2ccc(O)cc2)n1`: the inhibition is 13.2% (active). Turning to `O=C(C[C@@H]1CC[C@H](NC(=O)Cc2ccccn2)[C@H](CO)O1)NCCc1ccncc1`, the inhibition was -1.24%. For `CC(C)NC(=O)N1C[C@@H]2[C@H](c3ccccc31)[C@@H](CO)N2Cc1ccc(Cl)cc1` the value was -0.718%; for `CC(=O)N(C)C[C@@H]1Oc2cc(-c3cncnc3)ccc2S(=O)(=O)N([C@@H](C)CO)C[C@H]1C`, -0.296%. For `O=C(C[C@@H]1C[C@@H]2c3cc(NC(=O)C4CCOCC4)ccc3O[C@@H]2[C@H](CO)O1)NCc1ccncc1` the value was 0.039%. Then `CCCC(=O)Nc1ccc2c(c1)C(=O)N(C)C[C@H](OC)[C@H](C)CN(CCc1ccccc1)[C@H](C)CO2`, with 0.195%. Regarding `COCC(=O)Nc1ccc2c(c1)OC[C@H](C)N(C(=O)c1ccccc1F)C[C@H](C)[C@H](OC)CN(C)C2=O`, the inhibition is 0.041%. For `Oc1ccc(-c2[nH]ncc2-c2nc3ccccc3s2)c(O)c1` the value was -1.73%; for `COCC(=O)Nc1ccc2c(c1)C(=O)N(C)[C@@H]1CC[C@@H](CC(=O)NCC(F)(F)F)O[C@H]1CO2`, 0.945%; for `C[C@H](CO)N1C[C@H](C)[C@H](CN(C)Cc2ccc3c(c2)OCO3)OCCCC[C@H](C)Oc2ccc(NC(=O)c3ccccc3)cc2C1=O`, -0.045%. For `COCC(=O)N(C)C[C@@H]1Oc2ncc(-c3ccccc3OC)cc2C(=O)N([C@@H](C)CO)C[C@@H]1C` the value was -11.6%; for `CCC(=O)N(C)C[C@H]1Oc2cc(C#CC3CC3)ccc2S(=O)(=O)N([C@H](C)CO)C[C@H]1C`, -0.263%; for `CC(=O)N1CCCCN2[C@H](C1)[C@@H](c1ccc(-c3ccc(F)cc3)cc1)[C@@H]2CO`, -0.351%.

Consider `CO[C@@H]1CC[C@H]2CCN(C)C(=O)[C@@H](C)CN(C)C(=O)c3cccc(C#N)c3OC[C@@H]1O2`, for which the inhibition was 0.637%. On to `C/C=C/c1ccc([C@@H]2[C@@H](CO)N(C(=O)c3ccccc3)C23CN(C(C)=O)C3)cc1`, for which the inhibition was 1.41%. Take `O=C(CSC1c2ccccc2-c2ccccc21)N/N=C/c1ccccc1`: the inhibition is 2.65%. Then `Cc1cccn2c(CN(C)C3CCCc4ccccc43)c(C(=O)N3CCOCC3)nc12` (configuration not stated), with 11% (active); and `C[C@H](CO)N1C[C@H](C)[C@@H](CN(C)C(=O)Nc2cccc3ccccc23)Oc2c(NS(=O)(=O)c3ccccc3)cccc2C1=O`, with -1.06%. For the compound `N#C[C@@H]1[C@H](c2ccccc2-c2cccc(F)c2)[C@@H](CO)N1C(=O)CN1CCOCC1`, the inhibition was -0.655%. For `C[C@@H]1CN([C@H](C)CO)C(=O)CCCn2cc(nn2)CO[C@@H]1CN(C)C(=O)Nc1ccc(-c2cccs2)cc1` the value was -8.3%. Then `C[C@@H]1CN([C@@H](C)CO)S(=O)(=O)c2ccc(/C=C/c3ccccc3)cc2O[C@H]1CN(C)C(=O)Nc1cc(F)ccc1F`, with -0.621%; and `CCCC#Cc1ccc([C@@H]2[C@@H](CO)N3C(=O)CN(C(=O)Nc4cccc(F)c4)C[C@H]23)cc1`, with 0.796%.
